# Data from paper PMC4336329 (PLoS ONE, 2015).
# The whole screen tested about 310,000 compounds, of which about 14,000 (4.5%) showed an effect of 50% or more. The effect is printed as a negative number. Many of the other results were omitted from the sample, so strong results are more common in it than they were.
# Target: human ether-à-go-go-related gene (hERG) potassium channel (human, UniProt Q12809)
# Assay: primary screen, population patch clamp on CHO cells stably expressing hERG; higher = less effect of the substance
# 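Also: peak tail current of the secondary pulse compared with the same well before compound.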
# Sequence of human ether-à-go-go-related gene (hERG) potassium channel (Q12809 whole entry, looked up): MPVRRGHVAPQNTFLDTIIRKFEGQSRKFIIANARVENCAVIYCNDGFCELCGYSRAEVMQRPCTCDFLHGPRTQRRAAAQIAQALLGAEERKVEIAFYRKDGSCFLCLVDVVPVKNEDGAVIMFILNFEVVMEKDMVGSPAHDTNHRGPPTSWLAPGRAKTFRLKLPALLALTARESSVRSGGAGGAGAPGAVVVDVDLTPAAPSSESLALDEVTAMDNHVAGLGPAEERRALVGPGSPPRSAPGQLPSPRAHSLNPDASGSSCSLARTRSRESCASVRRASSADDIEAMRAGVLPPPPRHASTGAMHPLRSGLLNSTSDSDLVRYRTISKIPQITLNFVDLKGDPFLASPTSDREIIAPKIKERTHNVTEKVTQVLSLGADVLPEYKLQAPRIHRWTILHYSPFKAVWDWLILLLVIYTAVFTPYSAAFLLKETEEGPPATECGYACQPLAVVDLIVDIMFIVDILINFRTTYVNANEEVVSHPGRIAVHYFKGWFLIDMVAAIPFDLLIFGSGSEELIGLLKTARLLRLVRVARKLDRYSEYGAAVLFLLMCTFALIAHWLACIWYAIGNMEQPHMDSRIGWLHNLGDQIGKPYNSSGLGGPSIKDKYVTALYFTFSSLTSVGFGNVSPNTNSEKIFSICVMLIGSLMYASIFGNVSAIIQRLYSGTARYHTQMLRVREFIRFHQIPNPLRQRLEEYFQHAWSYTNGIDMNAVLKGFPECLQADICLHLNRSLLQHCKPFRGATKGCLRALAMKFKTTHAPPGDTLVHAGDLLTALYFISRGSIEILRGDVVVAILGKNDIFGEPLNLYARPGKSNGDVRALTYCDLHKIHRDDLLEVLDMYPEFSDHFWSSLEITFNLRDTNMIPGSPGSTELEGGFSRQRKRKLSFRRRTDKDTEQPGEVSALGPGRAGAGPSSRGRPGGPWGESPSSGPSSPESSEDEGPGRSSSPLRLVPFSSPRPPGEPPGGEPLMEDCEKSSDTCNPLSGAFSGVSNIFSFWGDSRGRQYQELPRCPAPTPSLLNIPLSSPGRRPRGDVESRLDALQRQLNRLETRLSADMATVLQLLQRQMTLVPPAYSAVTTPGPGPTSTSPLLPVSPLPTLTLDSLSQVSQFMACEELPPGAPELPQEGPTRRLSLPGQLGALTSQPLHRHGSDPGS
row,SMILES,"hERG current change (%, negative = inhibition) at 10uM"
1,O=C(NCc1ccccc1CN1CCCC1)c1cccc(S(=O)(=O)Nc2ccc(F)cc2)c1,-75.2%
2,COc1ccc2oc(C(=O)OCc3nnc(-c4ccccc4)o3)c(C)c2c1,19.8%
3,O=C1CCc2cc(S(=O)(=O)N3CCN(Cc4ccc5c(c4)OCO5)CC3)ccc2N1,-70.1%
4,CCCCNC(=O)/C(C#N)=c1\s/c(=C\c2ccccc2OC(F)F)c(=O)n1CCCOC,22.6%
5,S=C(NCCN1CCOCC1)Nc1ccc(Cl)cc1,5.48%
6,COC(=O)c1c(NC(=O)C2CCCO2)sc2c1CCC2 (stereo not drawn),-3.4%
7,CCCCCCn1c(N(CC)CC)nc2c1c(=O)[nH]c(=O)n2C,-63.6%
8,O=C(CSc1ccc2nnc(-c3cccnc3)n2n1)c1ccccc1,-70%
9,CC(=O)c1c(C)[nH]c(C(=O)OCC(=O)C(C)(C)C)c1C,-2.38%
10,C/C(=N/NC(=O)CNC(=O)Cc1ccccc1)c1ccc(Cl)cc1,5.97%
11,Cc1ccc2c(c1)C(c1ccc(N3CCOCC3)cc1)=NNC(c1cccs1)=N2,1.66%
12,OCCC1CN(Cc2ccc3nsnc3c2)CCN1CCc1ccccc1 (stereo not drawn),-82.2%
13,Cc1ccc(-n2c(C)cc(/C=N/NC(=O)c3ccncc3)c2C)cc1C,17.3%
14,CCOC(=O)C1CCN(c2cc(C)nc3cc(-c4cccc(F)c4)nn23)CC1,-5.74%
15,CCOC(=O)C1CCCN(c2c(Nc3ccc(C)c(C)c3)c(=O)c2=O)C1 (stereo not drawn),-25.1%
16,COCCN(C(=O)COC(=O)c1cnc(C)cn1)c1c(N)n(Cc2ccccc2)c(=O)[nH]c1=O,-4.85%
17,O=c1c(-c2ccc(Br)cc2)coc2c(CN3CCOCC3)c(O)ccc12,-20.7%
18,CN1CCN(CC(O)COCCOc2ccc(Br)cc2)CC1.Cl (stereo not drawn),10.4%
19,O=C(OCc1ccc([N+](=O)[O-])cc1)c1cc(S(=O)(=O)N2CCCCC2)ccc1N1CCOCC1,-75.9%
20,O=C(Nc1nccs1)c1ccc(Br)cc1,12.1%
21,Cc1noc(C)c1CSCC(=O)Nc1ccc(S(C)(=O)=O)cc1,15.2%
22,CSc1ncc(CN2CCCC(C(=O)c3ccc(C(C)(C)C)cc3)C2)cn1 (stereo not drawn),-31.9%

row,SMILES,"hERG current change (%, negative = inhibition) at 10uM"
1,CCCCN(C(=O)c1ccc2c(c1)OCCO2)c1c(N)n(CC(C)C)c(=O)[nH]c1=O,-11.7%
2,Cn1c(=O)n(C)c2cc(S(=O)(=O)O)ccc21,4.49%
3,COCC1CCCN(Cc2cn(-c3ccccc3)nc2-c2ccc3c(c2)OCO3)C1 (stereo not drawn),-65.7%
4,CS(=O)(=O)c1ccc2nc(NC(=O)c3ccc(Cl)cc3)sc2c1,6.42%
5,O=C(NCCc1nnc2ccc(NCc3ccccc3Cl)nn12)c1ccccc1,10.4%
6,CC(C)(C)NC(=O)/C(=C\c1ccccc1F)NC(=O)c1ccc([N+](=O)[O-])cc1,-35.3%
7,CCOC(=O)CNC(=O)CSc1nnc(-c2ccc(OC)cc2)n1CC,10.5%
8,O=C(Oc1ccc(/C=N/NC(=O)c2ccccn2)cc1)c1cccc(Br)c1,11.4%
9,COc1ccc(OCC(O)CNC(=O)Nc2cc(C)cc(C)c2)cc1 (stereo not drawn),0.613%
10,CC1CC(Nc2ccccc2N)=CC(=O)O1 (stereo not drawn),11.7%
11,Cl.NC(=NC1CCCCC1)c1ccc(Cl)cc1,-39.2%
12,CC(C)CCNC(=O)C1CCN(Cc2cccc(OCc3ccccc3)c2)CC1.O=C(O)C(=O)O,-50.8%
13,O=c1c2c3c(sc2n(CCN2CCCC2)c(=O)n1Cc1ccco1)CCCCC3,-68.6%
14,O=C(NCc1ccc(F)cc1)C1CCCN(C(=O)Nc2ccccc2)C1 (stereo not drawn),-38.5%
15,CC(=C1C(=O)c2ccccc2C1=O)N1CCN(c2ccccn2)CC1,-28.3%
16,NC12CC3CC(C1)CC(CO)(C3)O2,8.54%
17,Cc1cccn2c(=O)c3cc(C(=O)NCC4CCCO4)c(=N)n(Cc4cccnc4)c3nc12 (stereo not drawn),-95.1%
18,Cc1nn(-c2ccccc2)c(Oc2ccccc2)c1C=O,-6.92%
19,CCOc1ccccc1OCCC(=O)OCC(=O)Nc1c(C)nn(-c2ccccc2)c1C,1.41%
20,Cc1ccc(SCCOCCN2CC(C)OC(C)C2)cc1.Cl (stereo not drawn),-12.4%
21,O=C(CCN1CCc2ccccc2C1)Nc1ccccc1,-24.2%
22,COc1ccc(CCNC(=O)C2CCCN2C(=O)Nc2cccc(C(C)=O)c2)cc1OC (stereo not drawn),-3.26%

row,SMILES,"hERG current change (%, negative = inhibition) at 10uM"
1,CCCC1C(C(=O)OCC)=C(C)NC(C)=C1C(=O)OCC,10.7%
2,CSc1ncc(CN2CCCC(C(=O)c3sccc3C)C2)cn1 (stereo not drawn),-55.2%
3,COc1ccc(CN2CCN(C3CCC3)CC2CCO)c(C)c1C (stereo not drawn),0.432%
4,CSc1ccc(/C=C(\NC(=O)c2ccccc2)C(=O)NCCN2CCOCC2)cc1,-63.7%
5,COc1cccc(CNC(=O)C2CCCN(c3cnccn3)C2)c1 (stereo not drawn),-14.4%
6,Clc1ccc(-c2nnc3c4ccccc4nc(N4CCOCC4)n23)cc1Cl,-64.7%
7,O=C1C2C3C=CC(C4CC34)C2C(=O)N1c1cccc2ccccc12 (stereo not drawn),-0.113%
8,CCN(CC)c1ccc(N)cc1S(=O)(=O)Nc1ccc(OC)cc1,-4.91%
9,O=C(OCn1ncc(Br)c(Br)c1=O)c1ccc(F)cc1,-51.4%
10,CC1CCCN(C(=O)COC(=O)c2cc([N+](=O)[O-])ccc2N2CCOCC2)C1 (stereo not drawn),-14.6%
11,O=C(C1CC(=O)N(c2ccccc2)C1)N1CCN(c2ccccc2)CC1 (stereo not drawn),-29%
12,CCC(NC(=O)NCCCn1ccnc1)(C(F)(F)F)C(F)(F)F,8.18%
13,Cc1ccc(-n2c3c(cc(C(=O)O)c2=O)C(=O)CC(C)(C)C3)cc1,19.2%
14,O=C(COc1ccc(Br)cc1)Nc1ccccc1C(=O)NC1CC1,-6.57%
15,CCCn1cc(C(=O)OCC)c(=O)c2cc(F)c(F)cc21,2.11%
16,CCOc1ccc2nc(N3CCC(C(=O)Nc4nnc(CC)s4)CC3)sc2c1,11.9%
17,CCOC(=O)C1(Cc2cccc(Cl)c2)CCCN(C(=O)c2cc(C)on2)C1 (stereo not drawn),-9.8%
18,COC(=O)CN(C(=S)Nc1ccccc1)C1CC(=O)N(c2ccc(OC)cc2)C1=O (stereo not drawn),-6.5%
19,Cn1c(SCC(=O)Nc2ccccc2F)nc2c(c1=O)SCC2,-9.41%
20,Cc1ccc(-n2ncc3c2CC(C)(C)CC3NC(=O)c2cc[n+]([O-])cc2)cc1 (stereo not drawn),-75.4%
21,COCc1c(C(=O)N2CCN(Cc3c(F)cccc3Cl)CC2)oc2ccccc12,-12.2%
22,CCCn1c(C(CO)Nc2nc(C)cs2)nc2ccccc21 (stereo not drawn),-5.83%

row,SMILES,"hERG current change (%, negative = inhibition) at 10uM"
1,CC(Oc1ccccc1)C(=O)N1CCC2(CC1)Oc1ccc(Cl)cc1C(=O)C21CC(c2ccccc2)=NO1 (stereo not drawn),7.46%
2,c1ccc2c(c1)OCCOCCOCCO2,10%
3,COc1cc(C(=O)N/N=C(\C)Cc2ccccc2)cc(OC)c1OC,9.1%
4,CCOC(=O)C1(CCOc2ccccc2)CCN(Cc2nccn2CC)CC1,-58.2%
5,COc1ccc(S(=O)(=O)Nc2ccc(Nc3ccccc3)cc2)cc1,5.15%
6,Cc1ccc(NC(=O)CCc2nnc(SCC(=O)Nc3ccccc3C)n2C)cc1Cl,14.5%
7,COc1ccc(CCNC(=O)C2CCN(S(=O)(=O)c3cccc4cccnc34)CC2)cc1OC,12.1%
8,Cc1cccc(CCNC(=O)C2CCC(=O)N(Cc3ccc(Cl)cc3)C2)n1 (stereo not drawn),5.05%
9,CCC(=O)N1N=C(c2ccc(NS(C)(=O)=O)cc2)CC1c1ccc(C)cc1 (stereo not drawn),-44.7%
10,Cc1ccc(S(=O)(=O)N2CCCc3ccccc32)cc1C,0.165%
11,CN(Cc1ccccc1)C(=O)Nc1ccccc1,7.49%
12,CC(C)(C)c1cc(CCC(=O)NCc2ccccn2)cc(C(C)(C)C)c1O,-10.1%
13,CC(C)CC(=O)NC(=S)Nc1ccccc1C(=O)Nc1ccccc1,8.01%
14,COC(=O)c1ccc([C@H]2C=C(C(=O)O)O[C@@H](OCc3ccc(CO)cc3)C2)cc1,13.6%
15,Cc1ccccc1-n1nnnc1SCc1cc(=O)n2ccsc2n1,-25.6%
16,Cc1cc(C)cc(SCc2noc(C(=O)NCCCN3CCOCC3)c2C(=O)NCCCN2CCOCC2)c1,-30.4%
17,CCOc1cc(C2NN=C(c3ccc(C)cc3)S2)ccc1O (stereo not drawn),9.67%
18,COc1ccccc1CNC(=O)CN(c1ccc(C)cc1)S(=O)(=O)c1c(C)nn(C)c1C,-24.1%
19,CC1(C)CC(=O)c2c(nc3ccccc3c2N)C1,-28.8%
20,Cc1ccc(F)cc1CNC(=O)C1CCC(=O)N(CCCN2CCCC2=O)C1 (stereo not drawn),14.6%
21,c1ccc(CCCN2CCOCC2)cc1,22.1%
